HCV NS3h FP: blocks HCV NS3 helicase binding to DNA | actives 1.6% (n = 16,000) | inhibition, % at 100 µM | NS3h Cy5-dT15 DNA binding, fluorescence polarization;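 active = inhibition above the average over every tested compound plus 3 SD, cut at about 40% in these data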
Cy5 interf NS3h: Cy5 fluorescence interference, HCV helicase counter-screen; Cy5-dT15 DNA with NS3h; actives lie on both sides; signal over control mean, under 1 quenches; fluorescence interference ratio at 100 µM; actives 6% (n = 16,000);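 active = compound fluorescence over control fluorescence at most 0.8, a quencher, or at least a set upper limit, an enhancer; inactive = ratio between 0.8 and the set upper limit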
An asterisk follows results filed as active. Most compounds without a hit are left out; they make up all but 6.8% or so of the library.

SMILES	HCV NS3h FP	Cy5 interf NS3h
Cc1ccccc1/C=N\N=C1\NC(=O)C(Cc2cccc([N+](=O)[O-])c2)S1 (centres undefined)	15	1.3*
Cc1ccc(C(=O)NC(NC(=S)Nc2ccccc2)C(Cl)(Cl)Cl)cc1 (centres undefined)	0	0.96
O=C1NC(=S)S/C1=C/c1ccc(OCc2cccc(C(=O)O)c2)cc1	46*	0.92
Cc1cc(C)cc(NC(=O)CN(c2ccc(Cl)cc2)S(C)(=O)=O)c1	-3	1
Cc1cccc(-n2c(O)c(C3=c4ccccc4=NC3=O)sc2=O)c1	4	0.92
Cc1ccc(N2C(=O)NC(=O)/C(=C\c3ccc(-c4ccc([N+](=O)[O-])cc4Cl)o3)C2=O)cc1	6	0.88
COc1ccc(N=C(NOC(C)=O)c2ccc(Cl)cc2)c(OC)c1	10	0.73*
COc1cccc(N2C(=O)C(=O)C(=C(O)c3ccccc3)C2c2ccccc2)c1 (centres undefined)	3	1
CC(C)(C)CC(C)(C)N=C1NS(=O)(=O)c2cc([N+](=O)[O-])ccc21	3	0.61*
COc1ccc(CCNC(=O)C(=O)NCCCOC(C)C)cc1	6	1.1
COc1ccc2c(c1)-c1c(ssc1=S)C(C)(C)N2C(=O)CSc1ncn[nH]1	-3	1.1
CC(C)CN1C(=O)/C(=C/c2ccc(Cl)cc2Cl)SC1=S	4	0.92
COc1ccc(N(Cc2ccc(C(=O)NCc3ccccc3OC)cc2)S(=O)(=O)c2ccccc2)cc1	20	0.69*
CC12CC3CC(C)(C1)CC(C(=O)Nc1ccc([N+](=O)[O-])cc1)(C3)C2	10	0.97
O=C1NC(=O)N(c2cccc(Cl)c2)C(=O)/C1=C/c1ccc(O)c(Cl)c1	12	0.99
O=C(Oc1cccc2ccccc12)c1ccc(Cl)cc1Cl	6	0.64*
O=C(Nc1ccc(F)cc1)c1ccc([N+](=O)[O-])cc1	-11	1.1
COCP(=O)(c1ccccc1)c1ccccc1	-9	0.91
CCCCCC12CCC(O)(CC1)C/C2=N\NS(=O)(=O)c1ccc(C)cc1	20	0.73*
Cc1nc2cc(-c3cccc(F)c3)[nH]n2c(=O)c1C	15	1.1
O=C(CC(Nc1ccc(Br)cc1)c1ccc(F)cc1)c1ccccc1 (centres undefined)	11	0.98
Cc1cc(NC(=O)c2ccc(Cl)c([N+](=O)[O-])c2)ccc1Br	10	1.1
CN(C)c1ccc(C(=O)N2CCN(c3ccc(F)cc3)CC2)cc1	9	0.75*
CC(=O)Nc1ccc2oc(-c3cccc(Cl)c3)nc2c1	-20	1.2*
O=[N+]([O-])c1ccc2nc(-c3ccco3)[nH]c2c1	2	0.88
SMILES	HCV NS3h FP	Cy5 interf NS3h
COc1ccc(C2C3C(=O)N(c4ccccc4)C(=O)C3ON2c2ccccc2C)cc1 (centres undefined)	8	1
Cc1cccc(NC(=O)c2ccccc2NC(=O)/C=C\c2ccco2)c1C	5	0.93
COc1ccc(/C=C2/SC(=S)NC2=O)cc1OCc1ccc(Cl)cc1	8	1
COC(=O)/C(O)=C/C(=O)c1cccs1	-2	0.98
COc1ccc(N=C2C(=O)Nc3ccc(C)c(Br)c32)cc1	21	0.66*
O=S1(=O)CCC(N2CCCCC2)C1 (centres undefined)	-3	1.1
COc1cc(/C=C2/SC(=S)NC2=O)ccc1OS(=O)(=O)c1ccccc1[N+](=O)[O-]	5	1.3*
Cc1ccc(C(=O)O/N=C(/N)c2ccc(Cl)cc2)cc1[N+](=O)[O-]	-2	0.96
COC(=O)c1c(C)oc2ccc(OCc3c(F)cccc3Cl)cc12	10	0.91
CN(C)Cc1c(O)c[n+]([O-])c2ccccc12	4	1
Oc1ccc(Br)cc1CN1CCN(Cc2ccncc2)CC1	-2	1
COc1cc(CN2CCN(Cc3ccccc3C(F)(F)F)CC2)cc(OC)c1	-8	0.97
N/C(Cc1ccc([N+](=O)[O-])cc1)=N/OC(=O)c1cccc(I)c1	14	1.1
CC(C)CNC(=O)CN(c1ccccc1)S(=O)(=O)c1ccccc1[N+](=O)[O-]	20	0.69*
COc1ccc(/C=C2/SC(=O)N(CC(=O)Nc3ccc(F)c(Cl)c3)C2=O)cc1OC	-16	0.98
CC(=O)c1cccc(N2C(=O)C3C4C=CC(C4=C(C)C)C3C2=O)c1 (centres undefined)	-1	1.1
CCc1ccccc1N1C(=O)CC(Sc2nc(C)cc(C)n2)C1=O (centres undefined)	9	0.94
O=C1/C(=C/c2ccc(Br)o2)Sc2ccccc21	13	1
COCCOC(=O)C1=C(C)N=c2s/c(=C\c3ccccc3Cl)c(=O)n2C1c1ccc(OC)cc1 (centres undefined)	-4	0.96
COc1ccc2c(c1)C(NC(=O)C(F)(F)F)CC2=O (centres undefined)	-2	0.62*
O=[N+]([O-])c1cccc(Nc2ccccc2)c1	12	1
Cc1ccc(CSCCNC(=O)CN(c2cccc([N+](=O)[O-])c2)S(=O)(=O)c2ccccc2)cc1	20	1.1
CN1C(=O)C(=Cc2ccc(-c3ccccc3C(=O)O)o2)C(=O)N(C)C1=O	39	1.1
Cc1ccc(C2CC(C(F)(F)F)n3ncc(C(=O)NCCN4CCOCC4)c3N2)cc1 (centres undefined)	9	0.77*
COc1ccc(N2C(=O)c3ccc(C(=O)Nc4ccccc4I)cc3C2=O)cc1	8	1
SMILES	HCV NS3h FP	Cy5 interf NS3h
CC(=O)c1ccc(N2CCN(S(=O)(=O)c3ccccc3)CC2)c(F)c1	9	0.79*
CC(C)CNC(=O)/C(=C/c1ccc(F)cc1)NC(=O)c1ccccc1	12	0.95
O=[N+]([O-])c1cccc(S(=O)(=O)Nc2ccc(O)c(Cl)c2)c1	5	0.83
O=C(Nc1ccc(Oc2ccccc2)cc1)C(F)(F)F	14	0.78*
O=C(Nc1ccccc1F)c1ccccc1[N+](=O)[O-]	-4	1.1
CCOc1ccc(S(=O)(=O)N2CCOCC2)cc1	1	1.1
CCC1=NN(C(=O)c2cccc(O)c2)C(O)(c2ccncc2)C1 (centres undefined)	-4	1
CN(C)c1ccc(C(=O)N2CCN(c3ccc([N+](=O)[O-])cc3)CC2)cc1	4	0.85
O=C(Nc1c(C(=O)N2CCOCC2)cnn1-c1ccccc1)c1ccccc1	-2	1
O=C(Nc1ccc(Cl)cc1)Nc1nnc(Cc2ccc(Cl)cc2)s1	-2	1.1
COc1ccc2nc(SCC(=O)NCc3ccccc3)[nH]c2c1	6	1
O=C(CO/N=C\c1ccccc1)N=Nc1c(O)[nH]c2ccc(Br)cc12	-6	0.78*
COc1ccccc1NS(=O)(=O)c1ccc(Br)cc1	9	1
O=C1NC(=O)N(c2ccccc2F)C(=O)/C1=C/c1ccc(O)c(Cl)c1	30	0.98
O=[N+]([O-])c1ccc(N2CCOCC2)cc1NCCc1ccccc1	30	0.67*
CCN1C(=O)/C(=C\c2ccccc2OS(=O)(=O)c2ccc(C)cc2)SC1=S	11	0.96
CC(=O)Oc1ccc2c(C(F)(F)F)cc(=O)oc2c1	1	0.94
O=C(Nc1ccccc1)Nc1nnc(-c2ccccc2I)s1	9	0.99
CCOC(=O)c1c(NC(=O)COc2c(C)cc(C)cc2C)sc(C(=O)Nc2ccccc2)c1C	3	0.96
Clc1ccccc1-c1nc(-c2cccnc2)no1	-16	1.2*
O=C(Nc1ccc(F)c([N+](=O)[O-])c1)c1ccc(-c2ccc(Cl)cc2Cl)o1	-52	0.95
